Screening data (PubChem BioAssay)
In the library only some 0.52% were active in any assay of this set; here they are far more common.
TRPML1 agonist – agonists of human TRPML1 channel; Q9GZU1; TRPML1-expressing cells, Ca2+ dye fluorescence, FDSS; activation, % (concentration not given with the values); 0.12% of 410,000 active; in the data active = activation above about 50%; inconclusive = mostly about 30% to 49%
Target sequence (Q9GZU1 whole entry, looked up): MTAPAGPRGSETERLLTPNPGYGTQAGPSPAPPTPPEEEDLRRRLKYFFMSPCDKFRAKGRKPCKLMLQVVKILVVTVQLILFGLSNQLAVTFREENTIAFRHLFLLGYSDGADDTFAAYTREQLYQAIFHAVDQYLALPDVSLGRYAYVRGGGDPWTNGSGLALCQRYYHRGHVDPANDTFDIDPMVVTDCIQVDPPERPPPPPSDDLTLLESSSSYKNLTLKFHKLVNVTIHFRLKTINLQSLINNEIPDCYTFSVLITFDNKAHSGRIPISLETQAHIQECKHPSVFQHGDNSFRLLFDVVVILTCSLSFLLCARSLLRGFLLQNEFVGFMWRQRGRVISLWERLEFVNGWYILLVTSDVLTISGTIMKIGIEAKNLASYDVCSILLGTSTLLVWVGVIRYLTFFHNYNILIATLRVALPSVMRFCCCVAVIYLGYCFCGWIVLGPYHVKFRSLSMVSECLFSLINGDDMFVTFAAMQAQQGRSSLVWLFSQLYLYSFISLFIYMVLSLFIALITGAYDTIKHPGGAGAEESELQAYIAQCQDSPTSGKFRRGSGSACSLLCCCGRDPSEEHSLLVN
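Kinetic FDSS Ca2+ read in Tet-induced TRPML1-DL cells (ABD Ca8 dye plus quencher, 45-90 min RT loading): baseline, then compound, then 110 s agonist window; EC80 agonist 54-4 at 4uM final added afterwards for a 110 s antagonist window.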
PINK1 expr mod – changes PINK1 expression; 0.2% of 410,000 active; PINK1 immunofluorescence, high-content cytometry, 24 h; AID 624263; Potency, µM (top dose mostly 76.6 µM), usual class: activators; active = well fitted activation curve with a large enough effect; inconclusive = small, poorly fitted or top-dose-only effect; cell line not stated here; also: nearly all actives have a fitted effect of over 65% in size
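Stable cell line treated 24 h with compounds at 5 concentrations (CCCP controls), then fixed and immunostained for PINK1 plus nuclear and cell stains; PINK1 immunofluorescence quantified by laser-scanning microplate cytometry.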
TRPML1 inh – inhibitors of human TRPML1 channel | Q9GZU1 | TRPML1-inducible cells, Ca2+ dye fluorescence, FDSS; hits give low values; inhibition of EC80 agonist-evoked calcium signal | activity change, negative = inhibition, % (test concentration not listed) | 0.02% of 390,000 active; in the data active = activity change below about -50%; inconclusive = between about -30% and that limit;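 also: stimulus is agonist 54-4 at its EC80 concentration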
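Calcium fluorescence in TRPML1-DL cells induced overnight with Tet: a 110 s read after compound pin addition, then a 110 s antagonist read after challenge with 54-4 at 4 uM final (EC80).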
Vif-APOBEC3G blk – inhibitors of Vif-APOBEC3G interaction | Potency, µM (titrated, usually from 46.1 µM), actives largely listed as inhibitors | 0.076% of 410,000 active | Q9HC16 | HeLa A3G-eYFP + Vif (tagged APOBEC3G with the HIV-1 protein that degrades it), YFP fluorescence, overnight; also: nearly all actives have a fitted effect of over 60% in size
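Read-out is eYFP fluorescence (Ex 488/Em 500-530) from Vif-expressing HeLa A3G-eYFP cells; more signal means A3G escaped Vif-mediated degradation. Cells plated overnight, compound pinned in, incubated overnight at 37 deg C.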
Vif-APOBEC3F blk – Vif-A3F binding inhibition; HeLa A3F-eYFP + Vif (tagged APOBEC3F with the HIV-1 protein that degrades it), YFP fluorescence increase; Potency, µM (top dose mostly 46.1 µM); 0.2% of 390,000 active; also: nearly all actives have a fitted effect of over 65% in size
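HeLa cells stably expressing Vif plus C-terminally eYFP-tagged A3F were seeded, incubated overnight at 37 deg C, dosed with compound, incubated overnight again at 37 deg C. Yellow fluorescence (Ex 488/Em 500-530) reported blocked Vif-mediated A3F-eYFP degradation.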
Large screens that a line does not name were inactive. Unless noted, calls follow the shape of the dose curve; as a rule, active = well fitted curve in the direction sought with a large enough effect; inconclusive = small, poorly fitted or top-dose-only effect, or another doubt; inactive = no such curve, though single readings can be large; an effect the other way counts as inactive or inconclusive.

O=C(NCCCc1nc2ccccc2n1Cc1ccccc1Cl)c1ccco1	none
CCc1ccc(NC(=O)C2(c3ccccc3)CC2(Cl)Cl)cc1 (centres undefined)	TRPML1 agonist 54
CCCCNC(=O)C1CCC(CNS(=O)(=O)c2ccc(Cl)cc2)CC1 (centres undefined)	none
c1cn2c(NC3CCCCC3)c(-c3ccc(SC4CCCCC4)cc3)nc2cn1	none
Cc1ccc(C(=O)Nc2ncc([N+](=O)[O-])s2)cc1	PINK1 expr mod 35.5µM
O=C(Nc1ccc2nc3n(c(=O)c2c1)CCCCC3)C(=O)N1CCN(c2ccc(F)cc2)CC1	none
CC(OC(=O)C1CCN(S(=O)(=O)c2ccc(C(C)(C)C)cc2)CC1)C(=O)N(C)C1CCCCC1 (centres undefined)	TRPML1 agonist 95
CC(OC(=O)CC1CCCC1)C(=O)Nc1ccc(S(N)(=O)=O)cc1 (centres undefined)	none
CCN(CC)c1ccc2cc(-c3nc(-c4ccc(OC)cc4)cs3)c(=O)oc2c1	TRPML1 agonist 118.4, PINK1 expr mod inconclusive
O=S(=O)(NCc1ccccc1)NCc1ccc(Cl)cc1Cl	Vif-APOBEC3F blk inconclusive
O=C(Nc1nnc(-c2ccccc2Cl)o1)c1nc2ccccc2s1	TRPML1 agonist 65, Vif-APOBEC3G blk inconclusive
COc1cc(/C=C2\SC(=S)N(NC(=O)c3ccc(O)c(OC)c3)C2=O)ccc1O	Vif-APOBEC3F blk 10µM
O=C(c1ccccc1)N1CCCCC(S(=O)(=O)c2ccc3ccccc3c2)C1=O (centres undefined)	PINK1 expr mod 5µM
Cc1cc(C)cc(NC(=O)Nc2ccc3c(c2)N(C)C(=O)CS3)c1	PINK1 expr mod inconclusive
CCN1CCN(S(=O)(=O)c2ccc(Cl)c(C(=O)Nc3ccccc3N3CCCCC3)c2)CC1	TRPML1 agonist 100
COc1ccc(-c2nc3ccccc3o2)cc1NC(=O)C(C)(C)Oc1ccc(Br)cc1	none
O=C(CNc1ccc(C(F)(F)F)cc1)Nc1cccc(S(=O)(=O)N2CCCCC2)c1	PINK1 expr mod 45µM
CC1c2ccsc2CCN1S(=O)(=O)c1cccs1 (centres undefined)	none
CCN(CC)CCN(C(=O)c1ccc2c(c1)CCCC2)c1nc2c(C)cccc2s1	PINK1 expr mod 45µM
O=C1NC(=S)S/C1=C/c1ccc(N2CCOCC2)o1	Vif-APOBEC3G blk 11.2µM
C[n+]1c2n(c3ccccc31)N=C(c1ccc(-c3ccccc3)cc1)CS2	PINK1 expr mod 12.6µM
O=C(NC(=S)Nc1ccc(N2CCOCC2)cc1)c1ccccc1	none
COCC(C)n1c(SC(C)C(=O)NC2CCCCC2C)nc2ccccc2c1=O (centres undefined)	none
O=C(Nc1nc2c(F)cc(F)cc2s1)c1ccc(S(=O)(=O)N2CCc3ccccc32)cc1	PINK1 expr mod 16µM
COC(=O)c1ccc(Nc2c([N+](=O)[O-])ccc3nonc23)cc1	PINK1 expr mod 14.1µM, Vif-APOBEC3G blk inconclusive, Vif-APOBEC3F blk 25.1µM
CCN(C(=O)COC(=O)c1cc(S(=O)(=O)N(C)C)ccc1Cl)C1CCS(=O)(=O)C1 (centres undefined)	none
O=C1c2ccccc2-c2cccnc21	none
CC(C)(C)C(=O)NC(=S)NNC(=O)c1sc2ccccc2c1Cl	TRPML1 agonist 71
CCOC(=O)c1sc(NC(=O)CSc2n[nH]c(-c3ccccc3)n2)c(C#N)c1C	PINK1 expr mod 16µM
O=C1S/C(=C\c2ccc(O)c([N+](=O)[O-])c2)C(=O)N1Cc1cccc([N+](=O)[O-])c1	PINK1 expr mod 40µM
Cc1ccccc1C(=O)N=c1ccn(-c2nc3ccccc3nc2NS(=O)(=O)c2ccc(F)cc2)cc1	Vif-APOBEC3F blk inconclusive
N#CC(C#N)=C1C=CC=CN1/C(=C\c1ccco1)C(=O)c1ccccc1	Vif-APOBEC3G blk inconclusive, Vif-APOBEC3F blk 20µM
O=C(NC1CCCCC1)C1CC(=O)N(Cc2ccccc2)C1 (centres undefined)	none
CCNC(=O)NC(=O)COC(=O)C1CSC2(C)CCC(=O)N12 (centres undefined)	none
COc1ccc(N2CCN(C(CNC(=O)C(=O)NCCC3=CCCCC3)c3ccco3)CC2)cc1 (centres undefined)	none
O=C(c1ccc(Oc2cc(Cl)cc(Cl)c2)o1)N1CCCCC1	none
OCc1ccc(O)c2ncccc12	PINK1 expr mod inconclusive
N#CC(c1cccc(C(F)(F)F)c1)(c1ncc(C(F)(F)F)cc1Cl)N1CCOCC1 (centres undefined)	TRPML1 agonist 56.5
COc1ccc(C(=O)NNC(=O)c2ccc(C(C)(C)C)cc2)cc1	none
CSc1ccc(C2NC(=O)c3ccccc3N2)cc1 (centres undefined)	Vif-APOBEC3G blk 10µM
Cc1ccc2nc(-c3cccc(SC4CCCCC4)c3)c(NCc3ccccc3)n2c1	PINK1 expr mod 25µM, Vif-APOBEC3F blk inconclusive
Cc1ccc(C(=O)NNC(=S)NC(=O)c2ccc(Cl)cc2)cc1	TRPML1 agonist 60.8
Cc1ccc2nc(COc3ccccc3NC(=O)c3ccc(F)cc3)cc(=O)n2c1	none
CCc1cc(=O)n2c([nH]c3ccccc32)c1C#N	none
CC(=O)c1ccc(-c2ccc(-c3cc(=O)oc4c(C(C)C)ccc(C)c34)cc2)cc1	TRPML1 agonist 64.0
CC1=NN(c2ccccc2)C(c2ccco2)C1 (centres undefined)	none
CC(=O)Nc1cc(-c2ccc(C(=O)N3CCOCC3)cc2)cn2c(-c3ccc(S(C)(=O)=O)cc3)cnc12	none (no result: TRPML1 inh, Vif-APOBEC3F blk)
Cc1cc2oc3ccc(NCCCn4ccnc4)cc3c(=O)c2cc1C	Vif-APOBEC3G blk inconclusive, Vif-APOBEC3F blk 22µM
Nc1c(Cl)cc(N=Nc2ccccc2)cc1Cl	Vif-APOBEC3F blk inconclusive
CC(C)c1c(C(=O)NCC(C)(C)N2CCOCC2)cnn1-c1nccc(-c2ccccc2F)n1	none (no result: TRPML1 agonist, TRPML1 inh, Vif-APOBEC3G blk, Vif-APOBEC3F blk)
c1ccc(CCNc2nc(-c3ccccn3)nc3ccccc23)cc1	PINK1 expr mod 39.8µM
CC(=O)N/N=C/c1cc(C(C)C)cc(/C=N/NC(C)=O)c1O	Vif-APOBEC3G blk inconclusive, Vif-APOBEC3F blk 32µM
CCCC(=O)N(c1ccc2oc(-c3ccccc3)c(C(=O)OCC)c2c1)S(=O)(=O)c1ccc(C)cc1	none
CN(C)c1ccc(/C=C2\C=Cc3ccccc32)cc1N	none (no result: TRPML1 inh, Vif-APOBEC3F blk)
c1ccc2[nH]c(NN=C3CCCCCC3)nc2c1	Vif-APOBEC3F blk 22.4µM
COc1ccc(Nc2nc3cc(C)ccc3cc2C#N)cc1	Vif-APOBEC3G blk inconclusive, Vif-APOBEC3F blk 22µM
C[n+]1ccc(/C=C/c2c[nH]c3ccc(F)cc23)cc1	PINK1 expr mod 16µM, Vif-APOBEC3G blk 8.9µM, Vif-APOBEC3F blk 10µM
N#C/C(=N\Nc1ccccc1Cl)C(=O)c1ccccc1	PINK1 expr mod inconclusive
Cc1cc(C)c(C(=O)Nc2ccc(Br)c(C(F)(F)F)c2)c(C)c1	PINK1 expr mod 13µM
N#C/C(=N\Nc1cccc(Cl)c1)C(=O)c1ccccc1	PINK1 expr mod 25.1µM
Fc1ccc(NC(=S)NNc2ncc(C(F)(F)F)cc2Cl)c(F)c1	PINK1 expr mod 10µM
O=[N+]([O-])c1ccc(NNC(=S)Nc2ccc(F)cc2)cc1	PINK1 expr mod 14µM
